Most compounds without a hit are left out; they make up all but 0.51% or so of the library.
Tat transport: E. coli Tat export inhibitors, primary screen, MC4100, TorA-mCherry reporter, fluorescence, single point. 340,000 tested, 0.036% active. inhibition, % at 10 µM;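 active = mean replicate inhibition at least 50% and at least half of replicates individually reaching 50%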;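 also: exported cargo escapes ClpAP degradation while cytoplasmic cargo is degraded and loses fluorescence; 0% = median of neutral control wells and 100% = median of NaSCN control wells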
AddAB inh: growth inhibition of E. coli expressing H. pylori AddAB, primary screen, AddAB inhibitor project, absorbance; inhibition, % at 11.9 µM; 330,000 tested, 0.29% active; AID 435030, 2010; in the data active = inhibition above about 12%;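 also: 0% = vehicle wells of infected cells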
E coli growth-1: E. coli V3065 growth inhibition, primary screen, counter-screen for AddAB inhibitor project, absorbance, OD600; 18 h; 330,000 tested, 0.27% active; inhibition, % at 11.9 µM;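 active = inhibition above the campaign's mean inhibition across all tested compounds plus 3 SD, cut at about 9.9% in these data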;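 also: uninfected addAB+ strain grown without phage in ampicillin broth; 0% = DMSO wells and 100% = ciprofloxacin 0.95 µg/ml wells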
phage Ecoli inh: growth loss of phage-infected E. coli, primary screen, RecBCD inhibitor project, absorbance, with phage, HTS. inhibition, % at 11.9 µM. 360,000 tested, 0.26% active. AID 651602, 2012; in the data active = inhibition above about 11%
E coli growth-2: E. coli growth inhibition, primary screen, OD600. Escherichia coli growth, 23 h; hits give low values. OD600 absorbance (test concentration not listed). 330,000 tested, 0.21% active. AID 1053175, 2014;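 active = OD600 absorbance below the run mean of sample wells minus 3.6 SD, in any replicate, cut at about 0.56 in these data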
AddAB conf: growth loss of phage-infected E. coli expressing H. pylori AddAB, confirmation, AddAB inhibitor project, absorbance, E. coli V3065, T4 phage, triplicate; shares compounds with AddAB inh; OD; T4 phage with gene 2 nonsense mutations; inhibition, % at 11.9 µM; 880 tested, 64% active; AID 488942, 2010;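 active = mean inhibition above a set limit taken from the earlier primary screen, cut at about 13% in these data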;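 also: higher means less bacterial growth since AddAB block lets phage replicate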
RecBCD counter: growth loss of RecBCD+ E. coli with mutant T4 phage, counter-screen for AddAB inhibitor project, absorbance, V66 E. coli; OD growth; inhibition, % at 11.9 µM; shares compounds with AddAB inh; 880 tested, 73% active;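 active = mean inhibition above the mean of solvent-only control wells plus 3 SD, cut at about 4% in these data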;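 also: optical density read after an 18 h incubation at 37 °C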
bact viab count: bacterial viability inhibition counter-screen, confirmation, counter-screen for AddAB inhibitor project, absorbance. inhibition, % at 11.9 µM. absorbance (AddAB counterscreen). 880 tested, 35% active. shares compounds with AddAB inh; in the data active = inhibition above about 25%
RecBCD conf: growth loss of phage-infected RecBCD+ E. coli, confirmation, RecBCD inhibitor project, absorbance, E. coli V66, T4 gene 2 phage. E. coli V66 + T4 2- phage, growth OD. 890 tested, 45% active. shares compounds with phage Ecoli inh. inhibition, % at 11.9 µM;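 active = mean inhibition over triplicates exceeding the hit threshold derived in the original primary screen, cut at about 11% in these data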
Ecoli viability: E. coli viability inhibition, counter-screen for RecBCD inhibitor project, absorbance, high throughput; shares compounds with phage Ecoli inh; absorbance (OD) growth; inhibition, % at 11.9 µM; 890 tested, 29% active; in the data active = inhibition above about 20%;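 also: E. coli strain V66 grown with compound alone and no phage infection; 0% = bacteria with DMSO vehicle only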
AddAB counter: growth loss of phage-infected AddAB-carrying E. coli, confirmation, counter-screen for RecBCD inhibitor project, absorbance, E. coli V3065, T4 phage. shares compounds with phage Ecoli inh. AID 651984, 2013. 890 tested, 45% active. inhibition, % at 11.9 µM. E. coli expressing H. pylori AddAB + T4 phage, OD growth; gene 2 mutant T4, recBCD-deleted host;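 active = mean inhibition above the solvent-only control wells' mean plus 3 SD, cut at about 22% in these data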;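 also: higher means less bacterial growth from phage killing when AddAB is blocked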
Starred values were filed as active, the others as inactive; · = not tested or not shown.

SMILES	Tat transport	AddAB inh	E coli growth-1	phage Ecoli inh	E coli growth-2	AddAB conf	RecBCD counter	bact viab count	RecBCD conf	Ecoli viability	AddAB counter
CC(=O)Oc1cc2cccc(OC(C)=O)c(=O)c2c(OC(C)=O)c1OC(C)=O	0	18*	14*	·	0.64	25*	19*	15	·	·	·
O=c1[nH]c(=O)n([C@H]2C[C@H](O)[C@@H](CO)O2)cc1I	13	3	4	10	·	·	·	·	·	·	·
CN1CC2C3C(=O)N(C)C(=O)C3[C@](C)(C1=O)N2C(=O)c1ccc(C(C)(C)C)cc1 (some centres not stated)	·	·	·	·	0.67	·	·	·	·	·	·
CC(CCN1CCc2nc(-c3ccccc3)c(-c3ccccc3)cc2C1)=NOCC(C)C(OCc1ccccc1)C(C)C (configuration not stated)	·	·	·	·	0.69	·	·	·	·	·	·
COCCN=c1scc(-c2cccs2)n1/N=C/c1ccc(O)c(O)c1O	13	15*	12*	15*	·	14*	11*	12	8	8	12
CCN1/C(=C/c2ccc3cc(C)ccc3[n+]2CC)Sc2ccccc21	4	25*	28*	14*	0.22*	46*	14*	30*	6	4	16
CC(=O)NC(C)c1cc(Cl)c2cccnc2c1O (configuration not stated)	-6	-7	-9	0	0.63	·	·	·	·	·	·
CCC(=O)Nc1ccc2nc(C)n(CC(=O)Nc3ccccc3)c(=O)c2c1	0	-1	-4	4	0.69	·	·	·	·	·	·
O=C1NCCN1c1ncc([N+](=O)[O-])s1	21	100*	101*	98*	0.066*	96*	95*	96*	96*	97*	101*
CC(C)C(=O)NC(c1ccco1)c1ccc2cccnc2c1O (configuration not stated)	-11	16*	15*	21*	·	6	15*	5	5	8	17
O=C(NNC(=O)c1cc(-c2ccncc2)nc2ccccc12)c1ccccc1O	-10	29*	26*	24*	0.54	18*	18*	15	12*	16	20
CCn1c2c(c(=N)c3c1CCC3)CCCC2	·	-2	2	2	0.67	·	·	·	·	·	·
CCC(C)C1CN(C(C)CN2CCCC2CN2C(N)=NCC2Cc2ccccc2)C(=N)N1CCCC1CCCC1 (configuration not stated)	·	·	·	·	0.62	·	·	·	·	·	·
CCC(C)N1CCC2(CC1)N=c1c(c3c4c5c(C)c(O)c3c(O)c1=NC(=O)C(C)=CC=C[C@H](C)[C@H](O)[C@@H](C)[C@@H](O)[C@@H](C)[C@H](OC(C)=O)[C@H](C)[C@@H](OC)C=CO[C@@](C)(O5)C4=O)N2 (some centres not stated)	107*	97*	98*	105*	·	96*	97*	99*	96*	99*	102*
Oc1ccc(/C=N/NC(=S)Nc2cccnc2)c(O)c1	3	16*	11*	5	·	8	11*	16	·	·	·
OCCC1CC(O)C(O)[C@@]2(OCCc3ccccc32)O1 (some centres not stated)	·	·	·	·	0.67	·	·	·	·	·	·
CCn1cc(C(=O)O)c(=O)c2cc(F)c(N3CCN(C(=O)Nc4ccccc4)CC3)cc21	24	101*	101*	97*	0.051*	103*	102*	102*	100*	102*	99*
Cc1ccc(C(C)C)c(OCc2ccc(C(=O)N/N=C/c3cccc(O)c3O)cc2)c1	2	16*	14*	22*	·	16*	16*	9	9	11	14
O=C(NC(CO)C(O)c1ccc([N+](=O)[O-])cc1)C(Cl)Cl (configuration not stated)	-3	79*	85*	73*	0.06*	87*	84*	86*	79*	79*	74*
CC(C)=CCC[C@](C)(OC1OC(COC2OC(CO)C(O)C(O)C2O)C(O)C(O)C1O)C1CC[C@]2(C)C1C(=O)CC1[C@@]3(C)CCC(OC4OC(CO)C(O)C(O)C4O)C(C)(C)C3CC[C@]12C (some centres not stated)	·	·	·	·	0.68	·	·	·	·	·	·
Cc1cn([C@H]2C=C[C@@H](CO)O2)c(=O)[nH]c1=O	4	7	3	22*	0.65	·	·	·	16*	7	51*
O=C(Nc1ccc(Cl)c(C(F)(F)F)c1)c1ccco1	6	2	-1	2	0.62	·	·	·	·	·	·
C[C@H]1O[C@@H](n2cc(F)c(=O)[nH]c2=O)[C@H](O)[C@@H]1O	6	36*	42*	32*	·	41*	25*	38*	47*	31*	53*
O=C(CSc1ccc(-c2ccccn2)nn1)c1ccccc1	1	13*	12*	14*	0.6	10	11*	10	8	7	24*
CCn1cc(C(=O)NCc2ccccc2OC)c(=O)c2ccc(C)nc21	·	-2	4	·	0.75	·	·	·	·	·	·
CCOC(=O)c1cn(CC)c2cc(N3CCCCC3)c(F)cc2c1=O	7	4	2	1	0.66	·	·	·	·	·	·
COc1ccccc1-n1c(=O)oc2ccc(Cl)cc2c1=O	9	12*	6	12*	0.65	3	10*	2	9	12	10
O=C(O)c1cccc(NC(=S)N/N=C/c2ccccn2)c1	-3	17*	16*	23*	·	19*	17*	18	11*	15	17
Oc1ccccc1N=Nc1nc(-c2ccccc2)c(-c2ccccc2)[nH]1	-4	28*	22*	20*	·	21*	16*	18	11	15	19

Bioassay records (PubChem)
